The list is not random: actives were taken first. Their share in the collection is about 11%.
BAZ2B block: blocks human BAZ2B; Q9UIF8; 4.4% of 360,000 active; Potency, µM (top dose mostly 114 µM), inactives show at the highest dose activity change, negative = inhibition, hits mostly inhibitors; AlphaScreen BAZ2B-H3K14Ac peptide displacement; AID 504333; further: potency means the concentration at half of the fitted maximal effect; on the % scale 0 is the no-effect control and ±100 the full control effect; nearly all actives have a fitted effect of over 60% in size
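In this displacement format the biotinylated H3(5-23) peptide acetylated at Lys14 serves as ligand at 50 nM, with BAZ2B at 50 nM in PBS pH 7.4 containing 0.01% Tween-20. Donor and acceptor beads are 10 ug/mL final.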
L3MBTL1 inh: inhibitors of human L3MBTL1; Q9Y468; AlphaScreen L3MBTL1–H3K9me1 peptide binding; Potency, µM (titrated, usually from 57.1 µM), inactives show at the top dose activity, negative = inhibition, usual class: inhibitors; 0.66% of 230,000 active; AID 485360; further: potency means the concentration at half of the fitted maximal effect; on the % scale 0 is the no-effect control and ±100 the full control effect; nearly all actives have a fitted effect of over 60% in size
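L3MBTL1 (50 nM) pre-complexed 30 min with biotinylated H3(1-15)K9me1 peptide (75 nM), then compounds added for 30 min at room temperature; AlphaScreen streptavidin donor/nickel chelate acceptor beads (10 ug/mL final) read after 30 min dark incubation.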
JMJD2A Tudor: JMJD2A Tudor domain (human) inhibition; 4.4% of 390,000 active; O75164; AlphaScreen JMJD2A-Tudor / H3K4me3 peptide binding; Potency, µM (titrated, usually from 114 µM), inactives show top-dose activity change, negative = inhibition, usual class: inhibitors; further: potency means the concentration at half of the fitted maximal effect; on the % scale 0 is the no-effect control and ±100 the full control effect; nearly all actives have a fitted effect of over 50% in size
PI5P4K alpha inh: PI5P4K alpha (human) kinase inhibition; 1.2% of 330,000 active; P48426; max response, %; PI5P4Kalpha enzyme, ADP-Glo luminescence, 60 min; stronger effect = lower value; active means max response of -50% or lower; inconclusive means between -30% and -50%; inactive means -30% or higher; further: value at the top dose of about 77 µM; on the % scale 0 is the no-effect control and ±100 the full control effect
Target sequence (P48426 whole entry, looked up): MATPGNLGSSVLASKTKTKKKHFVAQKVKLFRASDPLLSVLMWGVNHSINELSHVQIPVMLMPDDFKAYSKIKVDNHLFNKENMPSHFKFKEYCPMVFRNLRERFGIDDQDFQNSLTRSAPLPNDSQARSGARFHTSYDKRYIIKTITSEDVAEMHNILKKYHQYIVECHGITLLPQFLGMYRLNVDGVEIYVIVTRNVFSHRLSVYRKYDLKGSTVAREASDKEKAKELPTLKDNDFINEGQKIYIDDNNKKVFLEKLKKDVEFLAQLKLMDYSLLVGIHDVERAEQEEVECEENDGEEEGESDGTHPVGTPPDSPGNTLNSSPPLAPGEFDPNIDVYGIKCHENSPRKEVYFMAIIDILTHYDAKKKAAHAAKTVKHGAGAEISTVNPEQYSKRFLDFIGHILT
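ADP-Glo luminescence end-point after a 60 min room-temperature kinase reaction. PI5P4Kalpha and substrate in HEPES pH 7.4 buffer with EGTA, 0.1% CHAPS and 5% DMSO; ATP at 5 microM final.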
G9a block: inhibitors of human histone lysine methyltransferase G9a. Q96KQ7. G9a H3K9 monomethylation, AlphaScreen, 2 h. Potency, µM (series often up to 102 µM), without a hit: at the highest dose activity, negative = inhibition, usual class: inhibitors. 8.8% of 350,000 active. AID 504332; further: potency means the concentration at half of the fitted maximal effect; on the % scale 0 is the no-effect control and ±100 the full control effect; nearly all actives have a fitted effect of over 75% in size
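G9a (20 nM) preincubated 15 min RT with compounds, then 500 nM biotinylated H3K9 peptide and 20 uM SAM added; 2 h RT reaction. Monomethyl-H3K9 product detected by AlphaScreen with anti-H3K9me1 antibody, streptavidin donor and anti-rabbit IgG acceptor beads.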
HP1b binding inh: HP1-beta chromodomain-methylated histone interaction inhibition; P83916; AlphaScreen HP1-beta / biotin-H3K9me3 peptide binding; Potency, µM (highest dose often 114 µM), for inactives: top-dose activity change, negative = inhibition, hits mostly inhibitors; 0.56% of 390,000 active; AID 540317; further: potency means the concentration at half of the fitted maximal effect; nearly all actives have a fitted effect of over 70% in size
Target sequence (P83916 whole entry, looked up): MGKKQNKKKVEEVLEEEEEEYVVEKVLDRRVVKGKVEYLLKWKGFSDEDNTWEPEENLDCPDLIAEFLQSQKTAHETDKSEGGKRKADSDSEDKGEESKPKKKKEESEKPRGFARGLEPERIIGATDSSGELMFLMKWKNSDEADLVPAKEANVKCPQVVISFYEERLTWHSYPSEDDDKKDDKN
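HP1-beta protein (50 nM final) preincubated 30 min at room temperature with biotinylated H3(1-18)K9me3 peptide (50 nM) in PBS pH 7.4, 0.01% Tween-20, then compound added for 30 min. AlphaScreen streptavidin donor/nickel chelate acceptor beads (10 ug/mL final), 30 min dark, luminescence read.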
Active calls of the source: *; ? = inconclusive; . = no result shown; [ ] = another dose, or the depositor's remark. Unless noted, the call rests on the fitted dose curve; in most records, active means well fitted inhibition curve with a large enough effect; inconclusive means small, poorly fitted or top-dose-only effect; inactive means no such curve, though single readings can be large or run the other way.

SMILES | BAZ2B block | L3MBTL1 inh | JMJD2A Tudor | PI5P4K alpha inh | G9a block | HP1b binding inh
Cc1nn(Cc2ccccc2)c(C)c1C(=O)OCC(=O)c1cc(C)n(C2CC2)c1C | ? | . | -30% | . | -14%[59 µM] | 3%
COc1ccc(N(CC(=O)Nc2cccc(Cl)c2C)S(=O)(=O)c2c(C)nn(C)c2C)cc1 | . | . | -5% | . | 3%[59 µM] | 43%
CCc1ccc(C(=O)CSc2nc3cc(S(=O)(=O)N4CCOCC4)ccc3n2CC)cc1 | -11% | 0% | -16% | -18 | 45µM* | ?
CC(=O)c1ccc(NS(=O)(=O)c2ccc3ccccc3c2)cc1 | -6% | 7% | -16% | 1 | 5%[59 µM] | -6%
Cc1cccc(N2CCN(c3ccc(NC(=O)c4ccccc4)cc3C(=O)O)CC2C)c1 (stereo not drawn) | 79µM* | . | 89µM* | . | ? | -1%
COc1ccc(S(=O)(=O)N/N=C(/C)c2ccco2)cc1 | -2% | . | -10% | 8 | 55% | 25%
CC(=O)c1ccc(NC(=O)c2cc(-c3ccc(C)s3)nc3ccccc23)cc1 | 5% | . | 11% | . | -3%[59 µM] | 40%
COCc1[nH]c(=S)c(C#N)cc1C(=O)OC | -8% | -5% | 22µM* | -62* | -137%[59 µM] | ?
Clc1ccc(/C=N/Nc2ncnc3nc[nH]c23)cc1 | -17% | . | -13% | -26 | 10% | 16%
CCCCCCn1c(SCC(=O)OC)nc2c1c(=O)[nH]c(=O)n2C | -1% | -3% | ? | -27 | 1.6µM* | ?
COc1ccc(-c2noc(-c3cc(C(C)C)[nH]n3)n2)cc1 | 0% | . | -19% | . | 3%[59 µM] | 10%
CCc1ccc2ncc3c(-c4ccc(F)cc4)nn(CC(=O)NCc4ccccc4)c3c2c1 | -10% | . | -10% | . | -1%[59 µM] | 28%
CCn1c(C)cc(/C=C2/NC(=O)N(CC(=O)Nc3cccc(C)c3)C2=O)c1C | -39% | 1% | -29% | -10 | 45µM* | -13%
CN1CC(=O)Nc2cc(C(=O)O)ccc21 | 3% | . | -14% | . | ? | 18%
O=C(NCc1cccc(F)c1)c1ccc(N2C(=O)Cn3c(cc4sccc43)C2=O)cc1 | -7% | -4% | 79µM* | -27 | -5%[59 µM] | 0%
CCOc1ccc(-c2nn[nH]n2)cc1 | ? | . | 50µM* | -13 | -30%[2.33 µM] | 14%
CC(=O)Nc1ccc(NC(=O)CCCSc2nc3ccccc3[nH]2)cc1 | -17% | . | -5% | 2 | 10%[12.7 µM] | 10%
Cc1ccc2nsnc2c1N | 0% | 8% | -9% | -8 | . | 19%
COc1ccc(-n2nc(C(=O)NCC(=O)NCCC3=CCCCC3)c3ccccc3c2=O)cc1OC | 3% | . | -13% | 3 | 50µM* | -8%
COc1ccc(NC(=S)NNC(=S)Nc2cccc(C(F)(F)F)c2)cc1 | ? | -28% | ? | -78* | 22µM* | ?
Brc1ccc(CN2CCN(Cc3c[nH]c4ccccc34)CC2)cc1 | 40µM* | . | 2.2µM* | -2 | 50µM* | 22µM*
COc1ccc(C(=O)OCCN2CCCCC2)cc1 | -18% | . | -2% | 1 | 6%[59 µM] | 31%
CCOc1ccc2[nH]c(=S)[nH]c2c1 | -4% | . | 45µM* | -9 | ? | -9%
CCOc1cc(N2CCOCC2)c(OCC)cc1NC(C)C(=O)N1CCN(CC)CC1 (stereo not drawn) | 10µM* | 18µM* | 0.35µM* | ? | 4µM* | ?
COc1ccc(CNC(=O)c2c(C)oc3c2C(=O)c2ccccc2C3=O)cc1 | 7.9µM* | -1% | ? | -4 | 11µM* | 8%
SMILES | BAZ2B block | L3MBTL1 inh | JMJD2A Tudor | PI5P4K alpha inh | G9a block | HP1b binding inh
Cc1cc(C)cc(NC(=O)C2CCCN(C(=O)c3cnn(-c4ccccc4)c3-n3cccc3)C2)c1 (stereo not drawn) | -22% | . | -22% | . | -2%[59 µM] | 17%
Cc1[nH]c2ccccc2c1/C=N/Nc1nc(N2CCCCC2)nc(N2CCCCC2)n1 | -36% | -6% | -32% | 6 | ? | -10%
Cc1cc(C)c(C)c(S(=O)(=O)N2CCC(C(=O)OCC(=O)N3c4ccccc4NC(=O)C3(C)C)CC2)c1C | 50µM* | . | ? | -2 | 14%[12.7 µM] | -10%
CCCCN(C(=O)c1ccccc1Br)C1CCS(=O)(=O)C1 (stereo not drawn) | -4% | 5% | 3% | 8 | 13%[0.501 µM] | 24%
O=C(OCC#CCSc1nnc(-c2cccc3ncccc23)o1)c1ccc(F)cc1 | . | . | -11% | . | . | .
COc1ccc(CCN(C)C(=O)COC(=O)/C=C/c2ccc(C)o2)cc1OC | ? | -15% | ? | 5 | 35µM* | -19%
CCCCC[C@H](O)/C=C/[C@@H]1[C@@H](C/C=C\CCCC(=O)OC)[C@@H](O)C[C@H]1O | 14µM* | ? | 22µM* | 1 | 40µM* | ?
CCOc1ccc(-c2nnc3ccc(SCC(=O)Nc4nc5ccccc5s4)nn23)cc1 | 6% | 3% | -9% | 3 | -13% | 40%
Cc1cc(C)cc(NC2=C(c3ccccc3)C(=O)c3ccccc32)c1 | 13µM* | . | 13µM* | . | 8.9µM* | ?
CCOc1ccc(NC(=O)c2cn(-c3ccc(OCC)cc3)c(=O)c3cc(OC)c(OC)cc23)cc1 | -31% | -5% | -18%[57.1 µM] | 3 | -32% | 29%
O=C1c2ccccc2C(=O)N1CCCc1c[nH]c2ccccc12 | ? | -3% | ? | 6 | 50µM* | ?
O=S(=O)(c1ccc(Cl)cc1)c1nnn2c1nc(NCc1cccs1)c1sccc12 | 0% | . | -33% | . | 12%[59 µM] | 33%
Cc1ccc(N(CC(=O)Nc2ccc(C)c(F)c2)S(=O)(=O)c2c(C)n[nH]c2C)cc1 | . | . | -15% | . | 3%[59 µM] | 36%
O=C(NN=Cc1ccccc1C(=O)O)C(=O)NN=Cc1ccccc1C(=O)O | . | . | 50µM* | -2 | . | 12%[57 µM]
O=C(/C=C/c1ccco1)OCn1nnc2ccccc2c1=O | 56µM* | ? | -13% | 3 | 35µM* | 17%
O=C(C1CCC1)N1CCCc2cc(S(=O)(=O)Nc3ccc(F)cc3)ccc21 | 1% | . | -14% | . | 5%[59 µM] | 18%[57 µM]
CC(C)OC(=S)N/C(=N\S(=O)(=O)c1ccccc1)c1ccccc1 | 0% | -2% | -34% | . | 11µM* | -5%
